# Assay results published in PubChem BioAssay (NCI).
# The panel holds about 83,000 compounds, 20% with a hit somewhere; the sample as a whole holds those more often.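 Cell lines were cultured in 96-well plates, exposed to a single compound concentration, and assessed for percent growth 48 hours later.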 Activity calls are given as the source filed them.
# Tested on: TK-10 renal
# Experiment: NCI-60 one-dose screen, 48 h (100 = growth as untreated, 0 = no growth, -100 = all killed)
# Conditions: 10 µM unless noted
# Method: Growth inhibition of the TK-10 human tumor cell line is measured as a screen for anti-cancer activity. Cells are grown in 96 well plates and exposed to the test compound for 48 hours. Compounds are tested at a single concentration, which is 10^-5 M for most compounds. The reported endpoint is percent growth (GI% or GIPRCNT), where numbers from 0 - 100% represent growth inhibition, and numbers from -100% - 0 represent cell death. For example, a value of 40 represents 60% growth inhibition. A value of 0 means no net growth occurred over the course of the experiment. A value of -40 indicates 40% of cells at the beginning of the experiment died by the end of the experiment. A value of -100 means all cells are dead at the end of the experiment.
# NCI-60 Human Tumor Cell Lines Screen was performed using the standard one-dose NCI protocol, which is described in more detail at https://dtp.cancer.gov/discovery_development/nci-60/default.htm.
# Compounds with GIPRCNT values below 10 were considered active. Activity score was based on GIPRCNT using the following formula: […]
# Score is 0 for GIPRCNT values of 100 or above, 50 for GIPRCNT values of 0, and 100 for GIPRCNT values of -100.
row,Compound,growth
1,C=CC1=C[C@@H]2[C@@H]3O[C@]4(CC[C@H](O4)[C@@H](C)C[C@@H](O)C3=O)C[C@H](O)C3=NCC[C@@]32CC1,-21% (active)
2,O=C(CN1CCN(C(=O)c2ccco2)CC1)Nc1ccc(Cl)cc1C(=O)c1ccccc1Cl,132% (inactive)
3,CCCCN(CCCC)P(=O)(Oc1ccccc1)Oc1ccccc1,78.5% (inactive)
4,COc1ccc(/C=C\c2cc(OC)c(OC)c(OC)c2)cc1OCC(=O)Nc1nc2ccc(F)cc2s1,17.5% (inactive)
5,O=C(Nc1ccc([As]=[As]c2ccc(NC(=O)c3ccccc3)cc2)cc1)c1ccccc1 (stereo not given),-98.4% (active)
6,CCOC(=O)CCN(C)C1=Nc2ccc(Cl)cc2C(c2ccccc2)=[N+]([O-])C1,91.4% (inactive)
7,O=C(c1ccccc1O)c1[nH]c(Cl)c(Cl)c1-n1c(C(=O)c2ccccc2O)cc(Cl)c1Cl,6.68% (active)
8,O=C1OCCC1Br (stereo not given),104% (inactive)
9,COC(=O)[C@@H](C)C[C@H](Cc1ccccc1)NC(=O)c1nc([C@@H](C[C@H](C(C)C)N(C)C(=O)[C@@H](NC(=O)[C@H]2CCCN2C)C(C)C)OC(C)=O)sc1C,13.6% (inactive)
10,Cc1ccc(Nc2nc3c(s2)C2=CC[C@@H]4[C@H](CC[C@]5(C)C(=O)CC[C@@H]45)[C@@]2(C)CC3)cc1,53.5% (inactive)
11,Nc1ccc(Cl)cc1,92.3% (inactive)
12,CCCCOc1ccc(C(N)Cc2ccccc2)cc1 (stereo not given),98% (inactive)
13,CN(C)C1C(=O)C(C(N)=O)=C(O)C2(O)C(=O)C3=C(O)c4c(O)cccc4C(C)(O)C3CC12.[Cl][Sb]([Cl])[Cl] (stereo not given),42.4% (inactive)
14,CNC(=O)Oc1ccc(C(C)(C)C)cc1OC(=O)NC,98.2% (inactive)
15,O=C(CC1(O)C(=O)N(Cc2ccccc2)c2ccc(F)cc21)c1ccc(C(=O)NCC2CCC3(CC2)OOC2(CCCCC2)OO3)cc1 (stereo not given),-93.6% (active)
16,CNC(=O)Oc1ccc(N(C)C)cc1C(C)C,95% (inactive)
17,CC(=O)OC1CCC2(C)C(CCC3C2CC(=O)C2(C)C3CC(Sc3ccc(N(CCCl)CCCl)cc3)C2C(C)=O)C1 (stereo not given),92.6% (inactive)
18,CC(=O)O[C@H](C[C@H](C(C)C)N(C)C(=O)[C@@H](NC(=O)[C@H]1CCCCN1C)C(C)(C)C)c1nc(C(=O)N[C@@H](Cc2ccccc2)C[C@H](C)C(=O)O)cs1,52.6% (inactive)
19,CC1=C(CCCOC(=O)[C@H](N)CC(C)C)C2=C(C)C3(CC3)[C@@](C)(O)C(=O)C2=C1,-19% (active)
20,CC(=O)O[C@@H]1CC[C@]2(C)[C@H]3CC[C@]4(C)C(=O)CC[C@H]4[C@@H]3C[C@@H]3SC(N)=N[C@@]32C1,91.1% (inactive)

row,Compound,growth
1,CO[C@H](C(=O)O)[C@@H]1Cc2cc3cc(OC4CC(OC5CC(O)C(O)C(C)O5)C(O)C(C)O4)c(C)c(O)c3c(O)c2C(=O)[C@H]1OC1CC(OC2CC(OC3CC(C)(O)C(O)C(C)O3)C(O)C(C)O2)C(O)C(C)O1 (stereo not given in full),24.2% (inactive)
2,COc1cc2c(cc1OCCCCn1c(-c3cccs3)nc3ccccc31)N=C[C@@H]1CCCN1C2=O,-22.8% (active)
3,Nc1ccc(-c2nc3cc(F)ccc3[se]2)cc1F,43.6% (inactive)
4,CCOC(=O)[C@@H](C)C[C@H](Cc1ccccc1)NC(=O)c1csc([C@@H](C[C@H](C(C)C)N(C)C(=O)[C@H](CC)NC(=O)[C@H]2CCCCN2C)OC(C)=O)n1,69.6% (inactive)
5,O=P(Oc1ccc(Cl)cc1)(N1CC1)N1CC1,104% (inactive)
6,COc1ccc(NC([Se])=NC23CC4CC(CC(C4)C2)C3)cc1,-40.9% (active)
7,CCn1c2ccccc2c2cc(C(=O)c3ccc(C)c4ccccc34)ccc21,38% (inactive)
8,C1CCC([PH+](C2CCCCC2)C2CCCCC2[PH+](C2CCCCC2)C2CCCCC2)CC1.O=C(C1[CH-]CCCC1)C1CCCC[N-]1.[Au] (stereo not given),-47.7% (active)
9,CC[C@H](C)[C@@H]([C@@H](CC(=O)N1CCC[C@H]1[C@H](OC)[C@@H](C)C(=O)N[C@H](C)[C@@H](O)c1ccccc1)OC)N(C)C(=O)[C@@H](NC(=O)[C@@H](NC)C(C)C)C(C)C,47.2% (inactive)
10,C=CCCCCCCCCC(=O)[O-].C=CCCCCCCCCC(=O)[O-].[Zn+2],115% (inactive)
11,NC(CCl)CCl,111% (inactive)
12,C=C1C(=O)O[C@H]2[C@H]1CC/C(COC(=O)C(=O)c1cn(Cc3ccccc3)c3ccccc13)=C\CC[C@@]1(C)O[C@@H]21,-62.2% (active)
13,C[C@@H]1O[C@@H](O[C@H]2C[C@@H](O)[C@]3(CO)C4C(CC[C@]3(O)C2)[C@@]2(O)CC[C@H](C3=CC(=O)OC3)[C@@]2(C)C[C@H]4O)[C@H](O)[C@H](O)[C@H]1O (stereo not given in full),-65% (active)
14,CCOC(=O)[C@@H](C)C[C@H](Cc1ccccc1)NC(=O)c1csc([C@@H](C[C@H](C(C)C)N(C)C(=O)[C@H](CCC(C)C)NC(=O)[C@H]2CCCCN2C)OC(C)=O)n1,-5.17% (active)
15,CCOC(=O)C(Cc1ccc(N(CCCl)CCCl)cc1)NC(=O)C(CC(C)C)NC(C)=O (stereo not given),21.3% (inactive)
16,COC(=O)[C@@]1(O)C[C@H]2O[C@]1(C)n1c3ccccc3c3c4c(c5c6ccccc6n2c5c31)C(=O)NC4,-86.3% (active)
17,N#CC1C(C#N)C2CCC1C1C2N1c1ccccc1 (stereo not given),106% (inactive)
18,c1cnc2[nH]cc(-c3csc(-c4cn(CCCCN5CCCCC5)c5ccccc45)n3)c2c1,124% (inactive)
19,COC(=O)CC[C@H](Cc1ccccc1)NC(=O)c1csc([C@@H](C[C@H](C(C)C)N(C)C(=O)[C@@H](NC(=O)[C@H]2CCCCN2C)C(C)C)OC(C)=O)n1,42.5% (inactive)
20,NC(=O)CNc1ccc([As]=[As]c2ccc(NCC(N)=O)cc2)cc1 (stereo not given),58.1% (inactive)
